Bioassay records (PubChem BioAssay)
Shown are actives, neighbours in structure and some others; about 6.7% of the full set was active somewhere.
T cruzi growth-1 = T. cruzi proliferation inhibition | T. cruzi beta-gal in NIH3T3, GalScreen luminescence, 90 h | inhibition, % at 8.34 µM | 5.9% of 77,000 active;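 active = mean inhibition above about 93%, with at least 55% of replicates each passing it, limit read from the data, passing the limit was not always enough; inconclusive = only one of those two conditions holds; inactive = neither condition holds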
C diff growth = inhibitors of Clostridium difficile growth; Clostridium difficile clinical isolate growth, OD600, 24 h; active compounds read low; AID 1259249; 0.25% of 86,000 active; growth activity, negative = inhibition, % at 16 µg/mL (by protocol);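 active = mean growth activity at or below -80% and every replicate also at or below -80%; inconclusive = mean at or below -80% but some replicate above -80%; inactive = mean growth activity above -80%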
Pf Dd2 growth = blocks growth of Plasmodium falciparum Dd2 parasites. AID 1159554. P. falciparum Dd2 growth, SYBR Green, 72 h; active compounds read low. activity change, % at 10 µM. 2.3% of 94,000 active; in the data active = activity change below about -80%; inconclusive = no clear call, values can overlap the other calls
T cruzi growth-2 = blocks T. cruzi growth in NIH3T3 host cells; 72% of 5,600 active; shares compounds with T cruzi growth-1; inhibition, % at 8.35 µM; T. cruzi beta-gal in NIH3T3, GalScreen luminescence, 90 h;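 active = mean replicate inhibition above about 95% and at least 55% of replicates individually reaching it, limit read from the data; inconclusive = only one of the two criteria is met; inactive = neither criterion is met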
T cruzi growth-3 = inhibitors of T. cruzi proliferation; shares compounds with T cruzi growth-1; T. cruzi beta-gal in NIH3T3, GalScreen luminescence, 90 h; inhibition, % at 2.09 µM; 21% of 5,600 active;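 active = mean inhibition above about 95%, with at least 55% of replicates also reaching it, limit read from the data; inconclusive = meets just one of the two conditions; inactive = meets neither condition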
3T3 cytotox = kills mouse NIH/3T3 fibroblasts | NIH/3T3 viability, CellTiter-Glo ATP luminescence, 90 h | 14% of 5,600 active | shares compounds with T cruzi growth-1 | cytotoxicity (signal decrease), % at 8.35 µM;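 active = mean signal decrease across replicates above about 35% based on untreated-well scatter, with enough replicates individually passing, limit read from the data; inconclusive = no rule stated though some were filed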
NIH3T3 tox 2 = kills mouse NIH/3T3 fibroblasts. shares compounds with T cruzi growth-1. 56% of 5,600 active. inhibition, % at 24.9 µM. NIH/3T3 viability, CellTiter-Glo ATP luminescence, 90 h;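 active = mean loss of cell viability signal at or above a set limit, and enough replicates individually reaching it; inconclusive = meets only the mean limit or only the replicate share; inactive = meets neither condition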
Of the large screens only hits and unclear results are named; the others gave an inactive call (follow-up assays come after a bar, where shown).

CN1C(=O)c2cc(NC(=O)c3ccc(F)c(F)c3)ccc2OC[C@@H]2O[C@H](CC(=O)N[C@H]3CCN(Cc4ccccc4)C3)CC[C@H]21	T cruzi growth-1 111 (no result: Pf Dd2 growth) | T cruzi growth-2 99 | T cruzi growth-3 inactive | 3T3 cytotox inactive | NIH3T3 tox 2 inactive
O=C(C1CCCC1)N1CCCCN2[C@@H](CO)[C@H](c3ccc(C#CC4(O)CCCC4)cc3)[C@@H]2C1	T cruzi growth-1 inconclusive | T cruzi growth-2 98 | T cruzi growth-3 inactive | 3T3 cytotox inactive | NIH3T3 tox 2 44
C[C@@H]1CN([C@H](C)CO)C(=O)c2cc(C#CC3CC3)cnc2O[C@H]1CN(C)C(=O)Cc1ccccn1	none (no result: C diff growth)
CC(C)NC(=O)N(C)C[C@H]1Oc2ncc(C#CCc3ccccc3)cc2C(=O)N([C@H](C)CO)C[C@H]1C	none
CCCN(C)C[C@H]1OCCCC[C@H](C)Oc2ccc(NS(=O)(=O)c3c(C)noc3C)cc2C(=O)N([C@H](C)CO)C[C@H]1C	none
C[C@H](CO)N1C[C@H](C)[C@@H](CN(C)C(=O)Cc2ccncc2)Oc2cc(C#CC3CCCCC3)ccc2S1(=O)=O	none (no result: C diff growth)
C[C@H]1CCCCO[C@H](CN(C)C(=O)Nc2ccc(F)cc2)[C@@H](C)CN([C@@H](C)CO)C(=O)c2cc(NC(=O)Nc3ccc(C(F)(F)F)cc3)ccc2O1	none
C[C@@H]1CN([C@@H](C)CO)C(=O)Cc2cc(NC(=O)C3CCCCC3)ccc2O[C@H]1CN(C)Cc1ccc(-c2ccccc2)cc1	none
O=C(Nc1ccc(F)cc1)N1CCCCN2[C@@H](CO)[C@H](c3ccc(C#CC4CC4)cc3)[C@@H]2C1	none
O=C(Nc1ccc(F)cc1)N1C[C@@H]2[C@H](c3ccccc31)[C@@H](CO)N2Cc1ccccc1Cl	none
CCCNC(=O)Nc1ccc2c(c1)C(=O)N(C)C[C@@H](OC)[C@@H](C)CN(Cc1ccccc1)[C@@H](C)CO2	none (no result: C diff growth, Pf Dd2 growth)
CC(C)CC#Cc1ccc2c(c1)O[C@H](CN(C)Cc1ccccc1)[C@@H](C)CN([C@@H](C)CO)S2(=O)=O	T cruzi growth-1 123 | T cruzi growth-2 100 | T cruzi growth-3 114 | 3T3 cytotox inactive | NIH3T3 tox 2 104
C/C=C/c1ccc([C@H]2[C@@H](CO)N(c3ncc(CC)s3)[C@H]2C#N)cc1	T cruzi growth-1 98 | T cruzi growth-2 inactive | T cruzi growth-3 inactive | 3T3 cytotox inactive | NIH3T3 tox 2 inactive
CCCC#Cc1ccc([C@H]2[C@@H](CO)N3CCCCN(Cc4cncnc4)C[C@H]23)cc1	none
COCc1cn(CC[C@@H]2CC[C@@H](NC(=O)c3ccncc3)[C@@H](CO)O2)nn1	T cruzi growth-1 127 (no result: C diff growth) | T cruzi growth-2 inactive | T cruzi growth-3 inactive | 3T3 cytotox inactive | NIH3T3 tox 2 inactive
C[C@H]1CCCCO[C@H](CN(C)Cc2ccccc2)[C@@H](C)CN([C@@H](C)CO)C(=O)c2cc(NC(=O)Nc3cccc4ccccc34)ccc2O1	none (no result: T cruzi growth-1)
CN(C)C(=O)c1cccc(-c2ccc3n(c2=O)C[C@@H]2[C@@H](CO)[C@H](C(=O)NCC(F)(F)F)[C@H]3N2C)c1	none (no result: Pf Dd2 growth)
Cc1ccc(S(=O)(=O)N(C)C[C@@H]2OCCCC[C@H](C)Oc3ccc(NC(=O)Nc4ccc(F)cc4)cc3C(=O)N([C@@H](C)CO)C[C@H]2C)cc1	T cruzi growth-1 106.4, Pf Dd2 growth inconclusive (no result: C diff growth) | T cruzi growth-2 102.0 | T cruzi growth-3 inactive | 3T3 cytotox inactive | NIH3T3 tox 2 inactive
C[C@@H]1CN([C@H](C)CO)C(=O)Cc2cc(NC(=O)CCN3CCOCC3)ccc2O[C@H]1CN(C)C(=O)NC1CCCCC1	none
Cc1ccc(S(=O)(=O)N(C)C[C@H]2Oc3ccc(NS(=O)(=O)c4c(C)noc4C)cc3C(=O)N([C@H](C)CO)C[C@H]2C)cc1	none
C[C@@H]1CCCCO[C@H](CN(C)C(=O)Nc2cccc3ccccc23)[C@H](C)CN([C@@H](C)CO)C(=O)c2cc(NC(=O)Nc3ccccc3)ccc2O1	none
COc1ccc2c3c(n(C)c2c1)[C@@H](CO)N(CC1CC1)CC31CN(C(=O)c2ccc3c(c2)OCO3)C1	none (no result: T cruzi growth-1)
C[C@H]1CN([C@@H](C)CO)S(=O)(=O)c2ccc(C3=CCCCC3)cc2O[C@@H]1CN(C)C(=O)c1ccc(F)cc1	T cruzi growth-1 114.6 | T cruzi growth-2 110.2 | T cruzi growth-3 102.4 | 3T3 cytotox 47.0 | NIH3T3 tox 2 95.9
CCS(=O)(=O)N1CCCCN2[C@H](C1)[C@H](c1ccc(-c3cccc(C#N)c3)cc1)[C@@H]2CO	T cruzi growth-1 107 | T cruzi growth-2 inactive | T cruzi growth-3 inactive | 3T3 cytotox inactive | NIH3T3 tox 2 inactive
COc1ccccc1CNC(=O)C[C@H]1C[C@H]2c3cc(NC(=O)CC4CC4)ccc3O[C@H]2[C@@H](CO)O1	none
C[C@@H]1CN([C@@H](C)CO)C(=O)c2c(c3ccccc3n2C)-c2ccccc2CO[C@@H]1CN(C)S(=O)(=O)c1cccc(F)c1	none
CC(C)C#Cc1ccc([C@H]2[C@H]3CN(C(=O)NC(C)C)CCCCN3[C@H]2CO)cc1	none
OC[C@@H]1[C@@H](c2ccc(-c3ccc(F)cc3)cc2)[C@H]2CN(CCC(F)(F)F)CCCCN12	T cruzi growth-1 104 | T cruzi growth-2 96 | T cruzi growth-3 103 | 3T3 cytotox 96 | NIH3T3 tox 2 105
CCCNC(=O)Nc1ccc2c(c1)OC[C@@H](C)N(CCC(F)(F)F)C[C@H](C)[C@@H](OC)CN(C)C2=O	none (no result: C diff growth)
CO[C@H]1CN(C)C(=O)c2ccc(NC(=O)Cc3ccccc3)cc2OC[C@@H](C)NC[C@H]1C	none (no result: C diff growth)
CNC[C@H]1OCCCC[C@H](C)Oc2ccc(NS(=O)(=O)c3cn(C)cn3)cc2C(=O)N([C@@H](C)CO)C[C@H]1C	none
C[C@@H]1CN([C@H](C)CO)S(=O)(=O)c2ccc(C3=CCCC3)cc2O[C@H]1CN(C)Cc1ccncc1	T cruzi growth-1 115 | T cruzi growth-2 98 | T cruzi growth-3 104 | 3T3 cytotox 68 | NIH3T3 tox 2 76
O=C(CN1CCOCC1)N1CCCCN2[C@H](C1)[C@H](c1ccc(C#Cc3ccccc3)cc1)[C@@H]2CO	none
C[C@@H]1CCCCO[C@H](CN(C)C(=O)CCC(F)(F)F)[C@@H](C)CN([C@@H](C)CO)C(=O)c2cc(NC(=O)CCCCCC(=O)Nc3ccccc3N)ccc2O1	none
C[C@H](CO)N1C[C@H](C)[C@H](CN(C)C(=O)Nc2ccc(C(F)(F)F)cc2)OCCCC[C@H](C)Oc2ccc(NS(=O)(=O)c3ccccc3)cc2C1=O	T cruzi growth-1 inconclusive | T cruzi growth-2 inactive | T cruzi growth-3 102.8 | 3T3 cytotox inactive | NIH3T3 tox 2 inactive
COc1ccc(S(=O)(=O)Nc2ccc3c(c2)CC(=O)N([C@H](C)CO)C[C@@H](C)[C@H](CN(C)Cc2ccc4c(c2)OCO4)O3)cc1	T cruzi growth-1 109.2 | T cruzi growth-2 107.8 | T cruzi growth-3 inactive | 3T3 cytotox inactive | NIH3T3 tox 2 inactive
C[C@@H]1CN([C@H](C)CO)C(=O)c2cc(NC(=O)Cc3ccccc3)ccc2O[C@@H]1CN(C)C(=O)Nc1ccccc1	none
COc1ccc(NC(=O)Nc2ccc3c(c2)C(=O)N([C@H](C)CO)C[C@H](C)[C@@H](CN(C)Cc2ccc(Cl)c(Cl)c2)OCCCC[C@@H](C)O3)cc1	T cruzi growth-1 122 | T cruzi growth-2 113 | T cruzi growth-3 100 | 3T3 cytotox inactive | NIH3T3 tox 2 inactive
O=C(Nc1ccccc1)N[C@@H]1CC[C@@H](CCNS(=O)(=O)c2cccc(F)c2)O[C@@H]1CO	none
